Rows were chosen to be rich in hits. Some 3.6% of all compounds tested hit in one or more screens of this group.
mHTT CaM bind = disrupts binding of mutant huntingtin to calmodulin | inhibition, % at 15 µM | AlphaScreen His-mHTT/GST-CaM binding, luminescence | hit rate 3.6% among 190,000 | AID 1671202;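 note: 0% = both proteins with DMSO and 100% = one protein alone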
Pf apPOL block = Pf-apPOL DNA polymerase inhibition. Recombinant Pf-apPOL, molecular beacon fluorescence, 1.5 h. inhibition, % at 10 µM. hit rate 0.25% among 210,000. AID 1794808
* marks the source's active call; other numbers are inactive results. Cut-off read from the data, not from the text of the source: active = inhibition above about 50%; inactive = the rest.

Results for O=C(Cn1cnc2ccccc21)N1CCN(c2cc(-c3ccccc3)ncn2)CC1 ?
mHTT CaM bind: 12; Pf apPOL block: -4

What do the screens show for `COc1ccc(-c2ccccc2)cc1NCc1ccccn1`?
mHTT CaM bind: 72*; Pf apPOL block: -12

How did O=C(c1nn2c(c1Cl)NC(c1ccccc1)CC2C(F)(F)F)N1CCN2CCCC2C1 (stereo not given) do in these assays?
mHTT CaM bind: 26; Pf apPOL block: -13

Results for CC(=O)Nc1ccc(-c2noc(C3CCCN(C(=O)c4cc5ccccc5[nH]4)C3)n2)cc1 (stereo not given) ?
mHTT CaM bind: -4; Pf apPOL block: -2

How did COc1ccc(-c2ccc(C(=O)N3CCc4ccccc4C3)s2)c(OC)c1OC do in these assays?
mHTT CaM bind: 83*; Pf apPOL block: -5

How did Cc1cc(O)c(C(c2cccnc2)c2c(O)cc(C)oc2=O)c(=O)o1 do in these assays?
mHTT CaM bind: 3; Pf apPOL block: 0

How did O=[N+]([O-])c1ccc(NNc2ccccc2)c([N+](=O)[O-])c1 do in these assays?
mHTT CaM bind: 69*

What do the screens show for `Cc1cccc(CC(=O)N2CC3CC2CC3NS(C)(=O)=O)c1` (stereo not given)?
mHTT CaM bind: -3; Pf apPOL block: 4

How did CCOc1ccccc1NS(=O)(=O)c1ccc2[nH]c3c(c2c1)CCCCC3 do in these assays?
mHTT CaM bind: 26; Pf apPOL block: -1

Results for COc1ccc2oc(=Nc3ccc(F)cc3F)c(C(N)=O)cc2c1 ?
mHTT CaM bind: 1; Pf apPOL block: -6

How did Cc1ccc(F)c(N2CCC(C(=O)NC(C)c3ccccc3)C2=O)c1 (stereo not given) do in these assays?
mHTT CaM bind: -3; Pf apPOL block: -2

How did N#CC1=C(N)N(c2ccc(Br)cc2F)C2=C(C(=O)CCC2)C1c1cccs1 (stereo not given) do in these assays?
mHTT CaM bind: 54*; Pf apPOL block: 0

What do the screens show for `CCN(CC)C(=O)Sc1cccc2cccnc12`?
mHTT CaM bind: 1; Pf apPOL block: 0

Results for CCN(Cc1ccccc1)Cc1ccccc1[N+](=O)[O-] ?
mHTT CaM bind: -22; Pf apPOL block: -8

What do the screens show for `COc1cccc(C(=O)Nc2ccc(-n3nncc3-c3ccccc3)cc2)c1OC`?
mHTT CaM bind: 57*; Pf apPOL block: -7

Results for Cc1ccc(-c2n[nH]c3c2CN(C(=O)c2cccn2C)CC3)cc1 ?
mHTT CaM bind: 55*; Pf apPOL block: -12

Results for CCOc1ncccc1C(=O)Nc1ccc(Nc2ccccc2)cc1 ?
mHTT CaM bind: 85*; Pf apPOL block: -2

Results for CN(C)c1ccc(NC(=O)c2cccc(I)c2)cc1 ?
mHTT CaM bind: 80*; Pf apPOL block: -3

What do the screens show for `CC(=O)c1ccc2c(c1)C1C=CCC1C(c1ccccc1Cl)N2` (stereo not given)?
mHTT CaM bind: 40; Pf apPOL block: 3

Results for COc1cc(/C=C2\C(=O)Nc3ccc(Br)cc32)cc(Br)c1OC ?
mHTT CaM bind: 59*; Pf apPOL block: -5

How did CC(=O)N1CCc2cc(N3CC(C(=O)NCc4ccccc4)CC3=O)ccc21 (stereo not given) do in these assays?
mHTT CaM bind: -4; Pf apPOL block: -5

What do the screens show for `Cc1cc(=O)[nH]c(-n2nc(C)cc2NC(=O)c2snnc2C)n1`?
mHTT CaM bind: -13; Pf apPOL block: -3

How did O=C(NC1CC1)c1ccc(-c2nc(-c3ccccc3)no2)cc1 do in these assays?
mHTT CaM bind: -8; Pf apPOL block: -3

How did O=C(CNCc1ccccc1)N1c2ccccc2Sc2ccc(Cl)cc21 do in these assays?
mHTT CaM bind: 97*; Pf apPOL block: -1

Results for O=c1c2cccc3c2c(nn1Cc1ccccc1Cl)-c1ccccc1-3 ?
mHTT CaM bind: -14; Pf apPOL block: -3

What do the screens show for `Cc1ncc2c(n1)CCN(C(=O)c1cccc(Cl)c1)C2`?
mHTT CaM bind: -6; Pf apPOL block: 1

Results for O=C(Nc1nc(-c2cccnc2)cs1)c1ccc(S(=O)(=O)N2CCc3ccccc32)cc1 ?
mHTT CaM bind: 9; Pf apPOL block: -5

Results for O=C(NC1CCCC1)c1ccc2ncc3c(=O)n(-c4ccc(F)cc4)[nH]c3c2c1 ?
mHTT CaM bind: 3; Pf apPOL block: 0

What do the screens show for `O=C(c1cc(F)ccc1Cl)N1CCc2c(nc3cc(-c4ccccc4)[nH]n3c2=O)C1`?
mHTT CaM bind: 71*; Pf apPOL block: 3

Results for NC(=O)c1cccc(N=c2oc3ccc(Br)cc3cc2C(N)=O)c1 ?
mHTT CaM bind: 71*; Pf apPOL block: 4

How did Cc1ccc(-c2ncc(C(=O)N3CCCN(C)CC3)c(-c3ccncc3)n2)cc1 do in these assays?
mHTT CaM bind: 12; Pf apPOL block: -3

Screens from PubChem.
